Reference: PubChem BioAssay (NCATS)
“And” between values parts separate entries of the source, which are not always exact repeats. Equal entries are not always repeated. Records with an inconclusive call do not appear. The source made the active and inactive calls. Unless noted, the call rests on the fitted dose curve; in most records, active means well fitted curve in the direction sought with a large enough effect; inconclusive means small, poorly fitted or top-dose-only effect, or another doubt; inactive means no such curve, though single readings can be large; an effect the other way counts as inactive or inconclusive.

Key:
[1] = Cell Viability - LYMP2-013 (AID 970);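 further: series mostly up to about 92 µM; 0% = DMSO only and full inhibition = tetraoctylammonium bromide control; nearly all actives have a fitted effect of over 55% in size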
Summary of the method: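 qHTS cytotoxicity: ATP-dependent luminescence (CellTiter-Glo, 30 min room temperature) read after 24 h compound exposure at 37 C of 2500 LYMP2-013 lymphoblastoid cells per well. Concentration-response fitted with Hill equation to give AC50.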

[2] = Cell Viability - LYMP2-015 (AID 971);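 further: 0% = DMSO only and full effect = 92 µM tetraoctylammonium bromide; nearly all actives have a fitted effect of over 55% in size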
Summary of the method: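 Cytotoxicity readout: decrease in intracellular ATP (CellTiter-Glo luminescence) in 2500 LYMP2-015 lymphoblastoid cells/well after 24 h compound exposure at 37 C. Concentration-response data fitted with the standard Hill equation to give AC50.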

[3] = Cell Viability - LYMP2-017 (AID 972); further: series mostly up to about 92 µM; on the % scale 0 is the no-effect control and ±100 the full control effect; nearly all actives have a fitted effect of over 55% in size
Summary of the method: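 CellTiter-Glo luminescence (cellular ATP, 30 min RT) measured cytotoxicity after 24 hr compound treatment at 37 C. Cells were a human lymphoblastoid line, LYMP2-017, plated at 2500/well and incubated 5 hr first; concentration-response fitted with Hill equation for AC50.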

[4] = Cell Viability - LYMP2-019 (AID 973);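 further: 0% = DMSO alone and full effect = 92 µM tetraoctylammonium bromide; nearly all actives have a fitted effect of over 55% in size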
Summary of the method: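 AC50 values come from Hill-equation fits of luminescent intracellular ATP (CellTiter-Glo, 30 min, room temperature) following 24 h compound exposure at 37 C. Cells: LYMP2-019 lymphoblastoid line, 2500 per well, in complete culture medium.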

[5] = Cell Viability - LYMP2-021 (AID 974)
Summary of the method: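 AC50 values come from Hill-equation fits to CellTiter-Glo luminescence (ATP content), read after 24 hour compound exposure at 37 C of 2500 LYMP2-021 lymphoblastoid cells/well; tetraoctylammonium bromide as positive control.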

[6] = Cell Viability - LYMP2-023 (AID 975)
Summary of the method: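 Intracellular ATP, read by CellTiter-Glo luminescence, reports viability after 24 hr compound exposure at 37 C. 2500 lymphoblastoid cells/well (LYMP2-023) seeded 5 hr beforehand; Hill fits give AC50; positive control tetraoctylammonium bromide.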

[7] = Cell Viability - LYMP2-025 (AID 976);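 further: series mostly up to about 92 µM; plate controls were DMSO only for no effect and tetraoctylammonium bromide control for full effect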
Summary of the method: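 Cytotoxicity read as loss of intracellular ATP (luciferase luminescence) after 24 h compound treatment at 37 C. Uses LYMP2-025 lymphoblastoid cells in 1536-well format; Hill-equation modelling gives AC50; tetraoctylammonium bromide as positive control.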

[8] = Cell Viability - LYMP2-002 (AID 977);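 further: series mostly up to about 92 µM; plate controls were DMSO only for no effect and 92 µM tetraoctylammonium bromide for full effect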
Summary of the method: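 In this qHTS viability screen, 2500 human lymphoblastoid cells per well receive compound for 24 hr at 37 C, and luciferase-based ATP luminescence gives the viability signal. Tetraoctylammonium bromide serves as positive control.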

[9] = Cell Viability - LYMP2-007 (AID 979);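 further: cells exposed to compound for 24 h before reading; 0% = DMSO only and the negative end = 92 µM tetraoctylammonium bromide; nearly all actives have a fitted effect of over 60% in size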
Summary of the method: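 AC50 values come from Hill-equation fits of luminescent intracellular ATP (CellTiter-Glo, 30 min, room temperature) following 24 h compound exposure at 37 C. Cells: LYMP2-007 lymphoblastoid line, 2500 per well, in complete culture medium.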

[10] = Cell Viability - LYMP2-008 (AID 980); further: on the % scale 0 is the no-effect control and ±100 the full control effect; nearly all actives have a fitted effect of over 60% in size
Summary of the method: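 Cytotoxicity determined from ATP-dependent luciferase luminescence (CellTiter-Glo) following 24 h compound exposure of human lymphoblastoid LYMP2-008 cells at 37 C. Concentration-response data fitted to the Hill equation to give AC50.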

[11] = Cell Viability - LYMP2-010 (AID 981)
Summary of the method: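 CellTiter-Glo ATP luminescence measured cytotoxicity after 24 h compound exposure at 37 C. LYMP2-010 cells were seeded at 2500/well, with tetraoctylammonium bromide as control; concentration-response curves gave AC50 values by the Hill equation.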

[12] = Cell Viability - LYMP2-012 (AID 982)
[13] = Cell Viability - LYMP2-014 (AID 983);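 further: series mostly up to about 92 µM; plate controls were DMSO only for no effect and 92 µM tetraoctylammonium bromide for full effect; nearly all actives have a fitted effect of over 50% in size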
Summary of the method: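 Intracellular ATP loss, read by luciferase luminescence, measures acute cytotoxicity after 24 h compound exposure of lymphoblastoid LYMP2-014 cells (2500/well, 37 C). Concentration-response data fitted to the Hill equation for AC50.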

[14] = Cell Viability - LYMP2-016 (AID 984)
Summary of the method: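 qHTS, 1536-well: 2500 LYMP2-016 cells/well, 5 hr 37 C, compound added, 24 hr 37 C, CellTiter-Glo 30 min RT, luminescence. Tetraoctylammonium bromide positive control. AC50 via Hill fit.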

[15] = Cell Viability - LYMP2-018 (AID 985);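 further: plate controls were DMSO only for no effect and tetraoctylammonium bromide at 92 µM for full effect; nearly all actives have a fitted effect of over 50% in size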
Summary of the method: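 Viability read as CellTiter-Glo luminescence (cellular ATP) after 24 hr compound exposure at 37 C of 2500 LYMP2-018 lymphoblastoid cells/well, pre-plated 5 hr. Hill-equation modelling gave AC50.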

[16] = Cell Viability - LYMP2-020 (AID 986)
Summary of the method: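 Cytotoxicity in qHTS format: luminescent ATP readout from CellTiter-Glo after 24 h compound exposure at 37 C in complete medium. LYMP2-020 lymphoblastoid cells were seeded at 2500/well; concentration-response data fitted to the Hill equation for AC50.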

[17] = Cell Viability - LYMP2-022 (AID 987)
Summary of the method: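 Cytotoxicity read as decreased cellular ATP (CellTiter-Glo luminescence, 30 min room temperature) after 24 hours compound exposure of 2500 lymphoblastoid LYMP2-022 cells/well at 37 C. Concentration-response data fitted with standard Hill equation for AC50.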

[18] = Cell Viability - LYMP2-024 (AID 988);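 further: plate controls were DMSO only for no effect and 92 µM tetraoctylammonium bromide for full effect; nearly all actives have a fitted effect of over 60% in size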
Summary of the method: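 Cytotoxicity was taken as a decrease in ATP (CellTiter-Glo luminescence) after 24 hr compound exposure at 37 C of LYMP2-024 lymphoblastoid cells, 2500 cells/well. Concentration-response data were fitted to the Hill equation to give AC50.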

[19] = Cell Viability - LYMP2-026 (AID 989); further: on the % scale 0 is the no-effect control and ±100 the full control effect; nearly all actives have a fitted effect of over 50% in size
Summary of the method: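 Cytotoxicity read as ATP-dependent luminescence (CellTiter-Glo, 30 min room temperature) after 24 h compound treatment at 37 C. LYMP2-026 lymphoblastoid line seeded at 2500 cells/well; AC50 derived by standard Hill equation.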

[20] = Cell Viability - LYMP1-002 - Assay at 24 hr (AID 993); further: on the % scale 0 is the no-effect control and ±100 the full control effect
Summary of the method: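 qHTS cytotoxicity at 24 h: CellTiter-Glo ATP luminescence in lymphoblastoid line LYMP1-002 incubated with compound at 37 °C. Concentration-response modeled with the Hill equation for AC50; tetraoctylammonium bromide served as positive control.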

[21] = Cell Viability - LYMP1-002 - Assay at 40 hr (AID 994);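 further: 0% = DMSO only and full inhibition = 92 µM tetraoctylammonium bromide; nearly all actives have a fitted effect of over 60% in size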
Summary of the method: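 Cytotoxicity was read as loss of cellular ATP (CellTiter-Glo luminescence) after 40 hr compound exposure at 37 C of 2500 LYMP1-002 lymphoblastoid cells per well. Concentration-response data were fitted with the standard Hill equation to give AC50.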

[22] = molecular target: ATP-dependent 6-phosphofructokinase (Trypanosoma brucei brucei) (UniProt O15648); test: qHTS Assay to Find Inhibitors of T. brucei phosphofructokinase: hit validation (AID 492961);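 further: luminescence reports ADP formed as PFK phosphorylates fructose-6-phosphate with ATP; series mostly up to about 51 µM; on the % scale 0 is the no-effect control and ±100 the full control effect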
Summary of the method: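 Percent activity derived from corrected luminescence, normalized between 0x and 1x enzyme controls, then fitted to concentration-response curves. Conditions: 1.25 nM PFK, 0.1 mM ATP, 0.5 mM F6P, 45 min RT.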

[23] = molecular target: Estrogen receptor (Homo sapiens) (UniProt P03372); test: qHTS assay for small molecule antagonists of estrogen receptor alpha signaling (AID 588513; active means well fitted curve in the direction sought with a large enough effect in the signal ratio, with a control signal flat, not every such curve was filed as active; the % refers to the signal ratio; further: on the % scale 0 is the no-effect control and ±100 the full control effect)
Summary of the method: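 Beta-lactamase reporter, antagonist mode, HEK 293 GripTite cells; 0.5nM E2 stimulus, 18 h, 37 C; CCF4 dye 2 h RT; fluorescence. IC50 and efficacy from Hill fits, normalized to E2 and DMSO.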

[24] = molecular target: Estrogen receptor (Homo sapiens) (UniProt P03372); test: qHTS assay for small molecule agonists of estrogen receptor alpha signaling (AID 588514; calls by dose curve;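 further: 0% = vehicle only and 100% = reference agonist; nearly all actives have a fitted effect of over 70% in size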)
Summary of the method: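 EC50 and efficacy came from Hill fits of beta-lactamase reporter signal (CCF4 dye, 2 h at room temperature) scaled between DMSO and 20 nM 17-beta-estradiol. Agonist mode: HEK293 ER-alpha-UAS-bla cells in charcoal/dextran-stripped serum medium, 18 h compound exposure at 37 C.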

[25] = qHTS assay for small molecule antagonists of peroxisome proliferator-activated receptor delta signaling (AID 588535; active means well fitted inhibition curve with a large enough effect in the signal ratio, with a control signal flat, not every such curve was filed as active; the % refers to the signal ratio;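 on max response: cells co-treated with a PPAR-delta agonist as stimulator during compound exposure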); details: HEK293T PPARd-UAS-bla, beta-lactamase FRET ratio, 18 h; 460 nm channel
Summary of the method: (§1)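 Inhibition of PPAR-delta response element-driven beta-lactamase expression is measured in HEK293T cells exposed to a compound titration series for 18 hrs at 37 C. Half-maximal inhibition comes from Hill equation fitting.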

[26] = molecular target: Peroxisome proliferator-activated receptor delta (Homo sapiens) (UniProt Q03181); test: as above
Summary of the method: as §1

[27] = molecular target: Peroxisome proliferator-activated receptor gamma (Homo sapiens) (UniProt P37231); test: qHTS assay for small molecule agonists of peroxisome proliferator-activated receptor gamma signaling (AID 588536; active means well fitted curve in the direction sought with a large enough effect in the signal ratio, with a control signal flat, not every such curve was filed as active; the % refers to the signal ratio;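 further: 0% = DMSO basal wells and 100% = rosiglitazone at 2 µM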)
Summary of the method: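 Beta-lactamase reporter read-out: CCF4 fluorescence (ex 405, em 460/530 nm) after 2 h at RT. HEK293 GeneBLAzer cells were treated for 16 h at 37 C. Hill fits gave EC50 and efficacy versus 2 uM rosiglitazone (100%) and DMSO (0%).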

[28] = molecular target: Vitamin D3 receptor (Homo sapiens) (UniProt P11473); test: qHTS assay for small molecule antagonists of vitamin D receptor signaling (AID 588541; calls by dose curve;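 further: receptor activated by calcitriol during compound treatment; series mostly up to about 77 µM; on the % scale 0 is the no-effect control and ±100 the full control effect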)
Summary of the method: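 VDR-UAS-bla HEK293T cells (2000/well, 2% charcoal-stripped FBS) were treated with titrated compounds plus 1-alpha,25-dihydroxyvitamin D3 (50 nM or 3 nM final) for 16 h at 37 C. CCF4 beta-lactamase fluorescence was read; Hill fits gave IC50.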

[29] = molecular target: Vitamin D3 receptor (Homo sapiens) (UniProt P11473); test: qHTS assay for small molecule agonists of vitamin D receptor signaling (AID 588543; calls by dose curve;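 further: 0% = DMSO basal and 100% = reference agonist control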)
Summary of the method: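 β-lactamase reporter, VDR-UAS-bla HEK293T, agonist mode. Cells plated 5 h at 37 °C, compound titration 16 h at 37 °C, CCF4 dye 2 h RT, ratio 460/530 nm. Hill fit → EC50, efficacy vs 50 nM 1α,25-(OH)2D3.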

[30] = qHTS assay for small molecule agonists of retinoid X receptor alpha signaling (AID 588544; calls by dose curve); details: HEK293T RXRa-UAS-bla, beta-lactamase reporter, 18 h; 530 nm emission
[31] = molecular target: Retinoic acid receptor RXR-alpha (Homo sapiens) (UniProt P19793); test: as above
[32] = molecular target: Thyroid hormone receptor beta (Homo sapiens) (UniProt P10828); test: qHTS assay for small molecule agonists of thyroid hormone receptor beta signaling (AID 588545; calls by dose curve;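 further: 0% = DMSO only and 100% = 10 nM T3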)
Summary of the method: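 TR-UAS-bla GripTite HEK 293 cells (2500/well, medium with 2% charcoal/dextran FBS) were treated in agonist mode for 18 h at 37 C, titrated. Beta-lactamase was read by CCF4 ratio after 2 h; normalized to 10 nM T3 (100%) and DMSO, Hill-fitted for EC50 and efficacy.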

[33] = qHTS assay for small molecule antagonists of retinoid X receptor alpha signaling (AID 588546; active means well fitted inhibition curve with a large enough effect in the signal ratio, with a control signal flat, not every such curve was filed as active; the % refers to the signal ratio); details: HEK293T RXRa-UAS-bla, beta-lactamase ratio, antagonist mode; measured here: W530 green channel, cytotoxicity proxy
Summary of the method: (§2)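 Beta-lactamase reporter inhibition, read as CCF4 fluorescence ratio (ex 405, em 460/530 nm) after 2 h at RT. HEK293T UAS-bla cells, 2500/well, were stimulated with 9-cis-RA at 500 or 100 nM final alongside test compound for 18 h at 37 C.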

[34] = molecular target: Retinoic acid receptor RXR-alpha (Homo sapiens) (UniProt P19793); test: as above; details: HEK293T RXRa-UAS-bla, beta-lactamase ratio, antagonist mode
Summary of the method: as §2

[35] = molecular target: Thyroid hormone receptor beta (Homo sapiens) (UniProt P10828); test: qHTS assay for small molecule antagonists of thyroid hormone receptor beta signaling (AID 588547; active means well fitted inhibition curve with a large enough effect in the signal ratio, with a control signal flat, not every such curve was filed as active; the % refers to the signal ratio); details: TR-UAS-bla HEK293, beta-lactamase ratio, antagonist mode, 18 h
Summary of the method: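 TR-UAS-bla GripTite HEK293 cells in 2% charcoal/dextran FBS medium were preincubated 4 h at 37 C, given compound (0.59 nM to 92 uM) plus 0.4 nM T3 (final) for 18 h, then CCF4 for 2 h at RT; Hill fit gave IC50.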

[36] = molecular target: Luciferin 4-monooxygenase (Photinus pyralis) (UniProt P08659); test: Biochemical firefly luciferase enzyme assay for NPC (AID 624030);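 further: purified P. pyralis luciferase at 10 nM with luciferin and ATP substrate; series mostly up to about 59 µM; 0% = DMSO and -100% = full luciferase inhibition by PTC124 control; nearly all actives have a fitted effect of over 70% in size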
Summary of the method: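 Counter-screen for direct inhibition of the luciferase enzyme by approved-drug library compounds, run at 10 nM enzyme in 50 mM Tris acetate (final). Luminescence was read within 5 min of enzyme-buffer addition and normalized to PTC124 versus DMSO (0%).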

[37] = S16 Schwann cell viability assay (CellTiter-Glo assay) (AID 624031);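 further: native untransfected S16 rat Schwann cells; series mostly up to about 58 µM; plate controls were DMSO-treated cells for no effect and cell-free wells for full effect; nearly all actives have a fitted effect of over 70% in size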
Summary of the method: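 Rat S16 Schwann cells without reporter constructs received compound or DMSO for 24 h at 37 °C under 5% CO2. Cellular ATP was then quantified by CellTiter-Glo luminescence, with vehicle wells defined as 0% activity and cell-free wells as reference.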

[38] = S16 Schwann cell PMP22 intronic element firefly luciferase assay (AID 624032);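 further: series mostly up to about 58 µM; plate controls were DMSO for no effect and PTC124 positive control mean for full effect; nearly all actives have a fitted effect of over 30% in size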
Summary of the method: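 Rat S16 Schwann cells stably carrying a PMP22 intronic element-driven Fluc reporter were seeded overnight, then exposed to compounds for 24 h at 37 °C. Luminescence was normalized to PTC124 (positive control) and DMSO (0% activity).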

Retinoic acid receptor RXR-alpha (Homo sapiens), sequence (P19793 whole entry, looked up): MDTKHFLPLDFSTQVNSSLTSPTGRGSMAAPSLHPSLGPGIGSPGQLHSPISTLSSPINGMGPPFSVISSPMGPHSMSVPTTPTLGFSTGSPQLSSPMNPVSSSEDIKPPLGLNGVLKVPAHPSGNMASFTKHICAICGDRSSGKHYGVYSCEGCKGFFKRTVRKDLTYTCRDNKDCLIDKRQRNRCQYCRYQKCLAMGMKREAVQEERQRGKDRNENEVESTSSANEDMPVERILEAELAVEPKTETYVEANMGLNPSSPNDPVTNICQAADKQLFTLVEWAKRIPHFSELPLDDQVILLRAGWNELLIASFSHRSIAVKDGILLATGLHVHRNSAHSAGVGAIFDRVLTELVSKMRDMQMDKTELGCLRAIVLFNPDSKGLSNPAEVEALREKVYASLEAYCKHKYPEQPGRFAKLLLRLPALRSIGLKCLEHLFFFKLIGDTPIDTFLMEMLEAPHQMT
Vitamin D3 receptor (Homo sapiens), sequence (P11473 whole entry, looked up): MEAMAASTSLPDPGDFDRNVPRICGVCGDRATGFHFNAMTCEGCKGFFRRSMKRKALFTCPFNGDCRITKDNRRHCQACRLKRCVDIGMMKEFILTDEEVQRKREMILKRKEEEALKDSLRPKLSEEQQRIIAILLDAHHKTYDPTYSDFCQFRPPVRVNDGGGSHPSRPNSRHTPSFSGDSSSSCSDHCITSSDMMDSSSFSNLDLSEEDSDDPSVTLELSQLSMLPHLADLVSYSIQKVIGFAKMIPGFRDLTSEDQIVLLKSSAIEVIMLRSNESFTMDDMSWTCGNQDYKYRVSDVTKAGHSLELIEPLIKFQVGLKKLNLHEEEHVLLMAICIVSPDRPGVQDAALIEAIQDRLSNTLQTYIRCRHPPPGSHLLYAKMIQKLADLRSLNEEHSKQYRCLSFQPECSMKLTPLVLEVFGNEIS
Estrogen receptor (Homo sapiens), sequence (P03372 whole entry, looked up): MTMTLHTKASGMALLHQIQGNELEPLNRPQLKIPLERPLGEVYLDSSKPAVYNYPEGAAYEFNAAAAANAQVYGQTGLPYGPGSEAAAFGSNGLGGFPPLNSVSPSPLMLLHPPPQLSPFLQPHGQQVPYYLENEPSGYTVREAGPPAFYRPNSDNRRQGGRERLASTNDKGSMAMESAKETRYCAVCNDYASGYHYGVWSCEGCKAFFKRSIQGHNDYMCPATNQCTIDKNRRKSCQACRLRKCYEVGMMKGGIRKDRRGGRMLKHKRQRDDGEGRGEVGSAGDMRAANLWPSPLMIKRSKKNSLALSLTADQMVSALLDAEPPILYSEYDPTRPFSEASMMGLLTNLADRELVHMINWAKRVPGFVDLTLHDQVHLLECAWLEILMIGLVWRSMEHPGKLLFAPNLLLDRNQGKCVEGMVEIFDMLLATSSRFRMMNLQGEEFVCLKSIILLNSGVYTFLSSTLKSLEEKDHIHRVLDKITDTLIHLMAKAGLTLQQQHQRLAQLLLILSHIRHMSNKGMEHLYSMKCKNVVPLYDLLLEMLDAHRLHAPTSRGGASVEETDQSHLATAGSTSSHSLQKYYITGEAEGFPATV
Thyroid hormone receptor beta (Homo sapiens), sequence (P10828 whole entry, looked up): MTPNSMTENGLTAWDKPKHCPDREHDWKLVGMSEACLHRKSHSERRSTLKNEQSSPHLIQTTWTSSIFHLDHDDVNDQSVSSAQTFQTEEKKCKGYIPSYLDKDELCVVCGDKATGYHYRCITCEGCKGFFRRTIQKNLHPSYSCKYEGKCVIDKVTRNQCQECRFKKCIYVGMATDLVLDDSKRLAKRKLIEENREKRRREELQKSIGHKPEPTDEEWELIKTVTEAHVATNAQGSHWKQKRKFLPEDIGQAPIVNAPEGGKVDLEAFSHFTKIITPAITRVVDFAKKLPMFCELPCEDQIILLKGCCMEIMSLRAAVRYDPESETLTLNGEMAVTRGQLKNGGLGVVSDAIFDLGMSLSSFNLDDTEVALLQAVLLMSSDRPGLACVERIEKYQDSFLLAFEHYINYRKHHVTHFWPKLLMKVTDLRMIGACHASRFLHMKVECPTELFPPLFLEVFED
Peroxisome proliferator-activated receptor delta (Homo sapiens), sequence (Q03181 whole entry, looked up): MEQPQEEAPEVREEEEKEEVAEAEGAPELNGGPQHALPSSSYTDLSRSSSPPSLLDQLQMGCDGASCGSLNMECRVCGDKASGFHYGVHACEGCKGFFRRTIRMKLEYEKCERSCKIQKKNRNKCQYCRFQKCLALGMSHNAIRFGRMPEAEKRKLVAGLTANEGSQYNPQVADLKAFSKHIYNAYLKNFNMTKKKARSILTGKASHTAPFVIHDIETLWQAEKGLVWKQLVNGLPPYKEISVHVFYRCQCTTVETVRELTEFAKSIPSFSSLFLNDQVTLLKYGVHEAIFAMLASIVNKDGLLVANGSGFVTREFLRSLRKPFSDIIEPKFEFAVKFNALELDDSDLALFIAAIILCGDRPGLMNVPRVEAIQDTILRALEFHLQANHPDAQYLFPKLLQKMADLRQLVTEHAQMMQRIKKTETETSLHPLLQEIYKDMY
Peroxisome proliferator-activated receptor gamma (Homo sapiens), sequence (P37231 whole entry, looked up): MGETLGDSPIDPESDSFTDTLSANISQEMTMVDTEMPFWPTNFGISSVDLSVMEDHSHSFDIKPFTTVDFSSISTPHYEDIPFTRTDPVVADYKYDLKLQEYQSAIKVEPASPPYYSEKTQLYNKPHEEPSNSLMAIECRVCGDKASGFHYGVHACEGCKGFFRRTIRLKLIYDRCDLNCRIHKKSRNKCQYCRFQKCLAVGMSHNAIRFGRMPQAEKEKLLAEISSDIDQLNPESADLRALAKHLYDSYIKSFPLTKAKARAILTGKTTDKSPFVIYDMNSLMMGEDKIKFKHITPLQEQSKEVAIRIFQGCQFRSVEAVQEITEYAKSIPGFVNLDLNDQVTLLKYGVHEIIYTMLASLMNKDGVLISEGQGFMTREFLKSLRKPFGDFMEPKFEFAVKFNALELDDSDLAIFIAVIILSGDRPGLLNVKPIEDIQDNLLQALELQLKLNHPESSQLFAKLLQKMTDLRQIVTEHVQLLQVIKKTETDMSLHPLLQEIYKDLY
Luciferin 4-monooxygenase (Photinus pyralis), sequence (P08659 whole entry, looked up): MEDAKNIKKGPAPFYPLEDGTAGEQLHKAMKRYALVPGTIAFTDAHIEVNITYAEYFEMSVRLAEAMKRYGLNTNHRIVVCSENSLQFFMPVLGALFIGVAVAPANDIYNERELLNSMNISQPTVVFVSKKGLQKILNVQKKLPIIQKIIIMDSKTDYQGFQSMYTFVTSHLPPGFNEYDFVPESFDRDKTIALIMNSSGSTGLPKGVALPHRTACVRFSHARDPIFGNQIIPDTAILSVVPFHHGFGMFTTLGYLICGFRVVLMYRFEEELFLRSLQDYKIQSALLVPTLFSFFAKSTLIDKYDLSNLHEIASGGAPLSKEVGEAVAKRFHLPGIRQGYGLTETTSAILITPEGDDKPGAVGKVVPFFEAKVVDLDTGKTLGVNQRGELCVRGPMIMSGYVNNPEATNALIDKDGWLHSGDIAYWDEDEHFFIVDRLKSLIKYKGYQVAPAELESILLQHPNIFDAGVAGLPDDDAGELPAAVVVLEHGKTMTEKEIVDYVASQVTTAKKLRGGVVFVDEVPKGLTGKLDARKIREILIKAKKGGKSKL
ATP-dependent 6-phosphofructokinase (Trypanosoma brucei brucei), sequence (O15648 whole entry, looked up): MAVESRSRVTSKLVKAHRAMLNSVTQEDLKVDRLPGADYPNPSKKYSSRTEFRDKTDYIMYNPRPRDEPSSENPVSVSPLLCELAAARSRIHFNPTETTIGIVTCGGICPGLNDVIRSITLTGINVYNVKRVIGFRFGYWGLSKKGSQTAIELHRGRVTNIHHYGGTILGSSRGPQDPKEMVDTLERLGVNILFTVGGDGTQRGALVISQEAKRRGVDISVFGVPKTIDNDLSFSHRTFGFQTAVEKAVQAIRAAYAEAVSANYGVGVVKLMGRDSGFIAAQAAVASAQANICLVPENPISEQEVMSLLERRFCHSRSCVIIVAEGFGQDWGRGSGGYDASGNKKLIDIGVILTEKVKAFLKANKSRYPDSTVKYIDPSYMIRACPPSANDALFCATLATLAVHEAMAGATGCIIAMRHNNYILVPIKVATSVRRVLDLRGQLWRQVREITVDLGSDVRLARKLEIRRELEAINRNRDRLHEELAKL

CN1[C@H]2CC(OC(=O)[C@H](CO)c3ccccc3)C[C@H]1[C@H]1O[C@H]12 (stereo partly drawn)
3.87% and -2.7%: max response [30]
-6.66% and 15.5%: max response [25]
inactive: Potency [1] | Potency [2] | Potency [3] | Potency [4] | Potency [5] | Potency [6] | Potency [7] | Potency [8] | Potency [9] | Potency [10] | Potency [11] | Potency [12] | Potency [13] | Potency [14] | Potency [15] | Potency [16] | Potency [17] | Potency [18] | Potency [19] | Potency [20] | Potency [21] | Potency [22] | Potency [23] | outcome [24] | outcome [26] | outcome [27] | Potency [28] | outcome [29] | outcome [31] | outcome [32] | max response [34] -1.24% and 3.3% | activity change % (negative = inhibition) [35] -22.7% and -1.59% | Potency [36] | Potency [37] | Potency [38]
-12.3% and -10.2%: max response [33]
